In PubChem BioAssay (NCI):
About 79,000 compounds went through this panel and 15% of them were active in at least one assay; those are over-represented in the sample as a whole. No stated cut-off is given here; in the data, active means growth inhibition above about 70%; inactive means the rest.

Tests used:
[1] = NCI Yeast Anticancer Drug Screen. Data for the rad50 strain (AID 155);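 further: 0% = growth of vehicle-only cultures of the same strain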; settings: S. cerevisiae rad50 strain growth inhibition; at 50.0 µM; hits give high values
How it was run: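 Yeast carrying a defined DNA repair defect were exposed to test compounds, and growth was compared with vehicle-treated controls to give percent inhibition.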

[2] = NCI Yeast Anticancer Drug Screen. Data for the mec2-1 strain (AID 157); settings: S. cerevisiae mec2-1 strain, at 50.0 µM, hits give high values
How it was run: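 Each compound was tested on mec2-1 yeast, a strain altered in DNA damage repair or cell cycle control. Growth inhibition is reported relative to vehicle.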

[3] = NCI Yeast Anticancer Drug Screen. Data for the sgs1 mgt1 strain (AID 161);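 further: 0% = growth of cultures given vehicle only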; settings: S. cerevisiae sgs1 mgt1 strain, at 50.0 µM, hits give high values
How it was run: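 Mutant yeast exposed to compound; growth scored against vehicle-only wells.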

[4] = NCI Yeast Anticancer Drug Screen. Data for the cln2 rad14 strain (AID 165);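 further: 0% = growth equal to vehicle treated cultures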; settings: S. cerevisiae cln2 rad14 strain, at 50.0 µM, hits give high values
How it was run: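 Test compounds were added to cln2 rad14 yeast cultures; inhibition of growth was then determined by comparison with vehicle treatment.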

[5] = NCI Yeast Anticancer Drug Screen. Data for the bub3 strain (AID 167); settings: S. cerevisiae bub3 mutant strain, at 50.0 µM, hits give high values
How it was run: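 Compounds were applied to a genetically altered yeast strain carrying a cell-cycle control defect. Growth inhibition was scored against vehicle-treated controls.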

[6] = NCI Yeast Anticancer Drug Screen. Data for the mlh1 rad18 strain (AID 175); settings: S. cerevisiae mlh1 rad18 strain growth inhibition; at 50.0 µM; hits give high values
How it was run: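 Inhibition values reflect reduced growth of mutant yeast versus vehicle-treated controls following compound exposure; the mutations affect DNA damage repair.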

Measured: growth inhibition

O=C(O)C(=O)Cc1cccc(Cl)c1[N+](=O)[O-]
inactive: [1] 2.15% | [2] 5.25% | [3] 13.4% | [4] -10.6% | [5] -4.75% | [6] 15%

O=[N+]([O-])c1cccc(S(=O)(=O)O)c1 (tested in a mixture with another compound)
inactive: [1] 15.3% | [2] -3.65% | [3] -0.1% | [4] -33.6% | [5] -2.2% | [6] -4.95%

COc1cccc(/C=N/N(C)c2c([N+](=O)[O-])cc(C(F)(F)F)cc2[N+](=O)[O-])c1O
inactive: [1] -1.3% | [2] -17.3% | [3] -16.6% | [4] 14.1% | [5] 3.7% | [6] -5.8%

COc1ccc(-c2oc3cc(OC)ccc3c(=O)c2O)cc1
inactive: [1] 22.5% | [2] 25.4% | [3] 8.1% | [4] -3.5% | [5] -5.1% | [6] 8.25%

COc1cc(C2C(C(=O)O)=C(CO)Oc3cc4c(cc32)OCO4)cc(OC)c1OC (centres undefined)
inactive: [1] -5.4% | [2] 7.35% | [3] -4.95% | [4] 1.1% | [5] -4.6% | [6] 4.25%

c1cc2c([nH]1)CCCC2
inactive: [1] 12.5% | [2] 14.3% | [3] 2.45% | [4] 21.1% | [5] 23.6% | [6] 13.9%

O=C(O)CCn1cnc2c(=S)nc[nH]c21
inactive: [1] -23.2% | [2] -23.1% | [3] -28.4% | [4] -3.05% | [5] -54.6% | [6] -16.5%

CCO/C(=C/[S+](C)C)c1ccccc1
inactive: [1] 0.55% | [2] -4.4% | [3] -19.9% | [4] 2.95% | [5] 9.3% | [6] 5.35%

O=S(=O)(O)c1cccc2nsnc12
inactive: [1] -0.35% | [2] -2.05% | [3] -3.6% | [4] 13.1% | [5] 9.5% | [6] -1.3%

N/N=C(/Cc1nc2ccc(C(=O)c3ccccc3)cc2[nH]c1=O)C(=O)Nc1ccc([N+](=O)[O-])cc1[N+](=O)[O-]
inactive: [1] 23.4% | [2] 13.2% | [3] -3.6% | [4] -47.8% | [5] 5.2% | [6] 15.6%

CCOC(=O)C1=C(NC(C)=O)Sc2ccccc2C1
inactive: [1] 27.9% | [2] 6.6% | [3] 1.8% | [4] -19.3% | [5] 2.45% | [6] 25%

O=C(O)CNCc1ccccc1
inactive: [1] 2.85% | [2] 22.5% | [3] 14.6% | [4] -4.45% | [5] 16.4% | [6] -15.3%

C=CCOC(=O)NCC(=O)NC(C)C(N)=O (centres undefined)
inactive: [1] -22.7% | [2] -14.2% | [3] -19.1% | [4] 2.55% | [5] -5.5% | [6] 4.25%

O=CN(C1CCCCC1)C1CCCCC1
inactive: [1] 14.6% | [2] 15.6% | [3] 11% | [4] 8.8% | [5] 1.5% | [6] 0%

COc1cc(OC)cc(C2OC(N)=C(O)C2=O)c1 (centres undefined)
inactive: [1] 9.65% | [2] 4.25% | [3] 13% | [4] 14.9% | [5] 2.35% | [6] 19.3%

O/N=C1/CCCCc2ccccc21
inactive: [1] -13.4% | [2] 0.95% | [3] -21.2% | [4] -29.7% | [5] -14.4% | [6] -15.2%

O=C(O)CSCc1ccccc1Cl
inactive: [1] 1.6% | [2] -6.05% | [3] -9.5% | [4] 8.25% | [5] -13.1% | [6] -11.1%

CCc1cccc(CC)c1NC(=S)NN
inactive: [1] 17.4% | [2] 15.3% | [3] 41.9% | [4] -6% | [5] 24.2% | [6] 5.55%

COC1=CC(=O)c2ccc(C(C)C)cc2C1(C)C1=NC(C)(C)CO1 (centres undefined)
inactive: [1] -1.55% | [2] -14.4% | [3] -0.85% | [4] 16.8% | [5] -6.45% | [6] -9.8%
